# Screening results as filed in PubChem.
# Shown are actives, neighbours in structure and some others; about 19% of the full set was active somewhere.
# TDP1 cell noCPT: qHTS for Inhibitors of human tyrosyl-DNA phosphodiesterase 1 (TDP1): qHTS in cells in absence of CPT | Potency, µM (highest dose often 46.2 µM), inactives show at the highest dose activity change, negative = growth inhibition, actives largely listed as inhibitors | actives 15% (n = 420,000) | DT40 Tdp1-/- hTDP1 cells, no CPT, ATP luminescence, 48 h; further: potency means the concentration at half of the fitted maximal effect; nearly all actives have a fitted effect of over 55% in size
#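 Compound effects on proliferation are scored in DT40 Tdp1-/-;hTDP1 cells in the absence of CPT. ATP levels (CellTiter-Glo luminescence) are recorded after a ≥48 hr, 37 °C incubation.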
# HT1080 IDH1KD tx: toxicity to HT-1080 IDH1 knockdown cells (counter line); HT-1080 IDH1 knockdown viability, ATP luminescence, 48 h; Potency, µM (top dose mostly 46.1 µM), for inactives: at the top dose activity, negative = toxicity, most hits filed as cytotoxic; actives 2% (n = 360,000);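 further: potency means the concentration at half of the fitted maximal effect; 0% = DMSO wells and -100% = cell-free medium wells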
#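 Assay cells: HT-1080 with IDH1 knockdown, 750 per well, RPMI/5% FBS. Exposure: 48 h at 37 °C following 2 h pre-incubation. Read: CellTiter-Glo luminescence; fitted concentration-response, curve class assigned.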
# IL-1B inflam inh: inhibitors of inflammasome signaling (IL-1 beta secretion); THP-1 LPS/ATP IL-1B secretion, AlphaLISA, 16 h; stronger effect = lower value; activity change, % at 57.5 µM; actives 4.7% (n = 360,000); AID 743279; in the data active means activity change below about -50%; inconclusive means mostly about -30% to -49%
#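 Secreted IL-1B measured by AlphaLISA bead assay after 16 h compound exposure of THP-1 cells; compounds (final up to 57.5 uM) added 1 h before LPS (250 ng/mL) and ATP (1.25 mM) stimulation; lower signal means less secretion.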
# DT40 TDP1 CPT: growth inhibition of DT40 Tdp1-/-;hTDP1 cells with camptothecin (screen for TDP1 inhibitors); chicken DT40 Tdp1-/-;hTDP1 cells + 20 nM CPT, ATP luminescence, 48 h; Potency, µM (doses to about 46.2 µM), for inactives: at the top dose activity change, negative = growth inhibition, hits mostly inhibitors; actives 12% (n = 420,000); AID 686979; further: potency means the concentration at half of the fitted maximal effect; nearly all actives have a fitted effect of over 55% in size
#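 Chicken DT40 Tdp1-/- cells complemented with human TDP1, 400 cells/well, exposed to compounds plus 20 nM camptothecin for at least 48 h at 37 C; viability read as ATP content by CellTiter-Glo luminescence.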
# HT1080-NT tox: kills 2HG-producing HT-1080-NT fibrosarcoma cells; HT-1080-NT fibrosarcoma viability, CellTiter-Glo ATP luminescence, 48 h; Potency, µM (top dose mostly 46.1 µM), inactives show at the highest dose activity, negative = less viability, most hits filed as cytotoxic; actives 1.6% (n = 360,000);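 further: NT is the 2HG producing partner of a matched IDH1 knockdown line; potency means the concentration at half of the fitted maximal effect; 0% = DMSO-treated cells and -100% = media-only wells without cells; nearly all actives have a fitted effect of over 55% in size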
#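 HT-1080-NT fibrosarcoma cells (2HG-overproducing), 750 cells/well in RPMI with 5% FBS, dosed after 2 h and incubated 48 h at 37C. CellTiter-Glo luminescence normalized to DMSO and no-cell wells; concentration-response curves fitted and classed.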
# * = called active by the depositor; ? = inconclusive; nt = not tested or not shown; [ ] = dose if it differs, or a comment. Unless noted, the call rests on the fitted dose curve; in most records, active means well fitted curve in the direction sought with a large enough effect; inconclusive means small, poorly fitted or top-dose-only effect, or another doubt; inactive means no such curve, though single readings can be large; an effect the other way counts as inactive or inconclusive. Unless noted, on the % scale 0 is the no-effect control and ±100 the full control effect.
SMILES,TDP1 cell noCPT,HT1080 IDH1KD tx,IL-1B inflam inh,DT40 TDP1 CPT,HT1080-NT tox
Nc1c(C(=O)NCC2CCCO2)sc2nc3c(c(-c4ccco4)c12)CC/C3=C\c1ccco1 (centres undefined),25.9µM*,0.2%,-3.7,?,-1.9%
NS(=O)(=O)c1ccc(CCNCc2cc(Br)ccc2OCc2ccccc2F)cc1,4.11µM*,23.1µM*,nt,5.8µM*,?
COc1ccc(-c2csc(NCCn3c(C)nc4cc(C(F)(F)F)ccc43)n2)cc1,?,0.3%,5.6,?,2.3%
Cc1cc(C)cc(Nc2nc3c(S(=O)(=O)c4cccc(Cl)c4)nnn3c3ccsc23)c1,2.2%,nt,nt,-12.8%,nt
CN(C)c1ccc(N=Cc2nc(-c3ccccc3)oc2O)cc1,-0.6%,19.8%,-17.6,-6.5%,-1.0%
Cn1ccc2c(/C=C/c3ccc(F)cc3)cc3c(c21)C1CCC3O1 (centres undefined),11.6µM*,?,14.0,25.9µM*,?
Cc1oc2c(cc(NS(=O)(=O)c3ccc(C(C)C)cc3)c3ccccc32)c1C(=O)OCc1ccccc1,?,nt,nt,20.6µM*,nt
CCOC(=O)C1=C(COC(=O)CNS(=O)(=O)c2ccc(C)c(C)c2)NC(=O)NC1C (centres undefined),-1.9%,9.7%,15.7,-8.4%,2.7%
Cc1ccc(S(=O)(=O)N(CC(=O)c2ccccc2)C(=O)N2CCN(C)CC2)cc1,-3.4%,-4.2%,-5.9,?,1.3%
Cc1cccc(CNC(=O)c2sc3ncnc(N(C)C4CCCCC4)c3c2C)c1,20.6µM*,nt,nt,18.4µM*,nt
CC(C(=O)Nc1ccccc1-c1ccccc1)N1CCN(C(=O)c2ccccc2)CC1 (centres undefined),25.9µM*,1.1%,37.7,?,0.0%
O=[N+]([O-])c1nccn1C1C=CC(O)C(CO)O1 (centres undefined),2.5%,1.7%,nt,-6.8%,0.0%
CC(C)(C)n1nnnc1C(c1cccs1)N(Cc1ccccc1)Cc1ccco1 (centres undefined),16.4µM*,-21.2%,-20.0,?,-1.8%
CC(=O)Nc1ccc(S(=O)(=O)NC2CC(=O)N(c3ccc(C)cc3)C2)cc1 (centres undefined),-5.6%,2.7%,-4.3,14.0%,6.0%
CC(=O)c1ccc(OCc2c(-c3ccccc3)nnn2CC(=O)NS(=O)(=O)c2ccc(C)cc2)cc1,-4.0%,?,27.3,?,6.6%
COCCN(C(=S)Nc1c(C)cc(C)cc1C)C(C)c1cccs1 (centres undefined),29.1µM*,-1.4%,20.6,?,-7.2%
CN(c1ccc(Cl)cc1)c1cc2c(c3c1ccn3C)C1CCC2O1 (centres undefined),23.1µM*,-22.0%,8.1,?,-15.7%
O=C1CCN(Cc2ccc(O)cc2)CCN1CCO,-0.5%,8.0%,2.1,-6.5%,3.7%
CCOC(=O)c1ccc(NC(=O)CC2Sc3ncnn3C2=O)cc1 (centres undefined),6.51µM*,2.0%,?,5.8µM*,1.0%
CCOc1ccc(CCNC(=O)CSCC(=O)Nc2ccc(OC)cc2)cc1OCC,?,-0.3%,30.6,-5.8%,2.2%
O=C(CSc1nnc(-c2ccccn2)o1)Nc1ccccc1,-1.1%,-3.4%,0.0,0.0%,2.2%
CCCCCCCCN1C(=O)[C@H](CC(=O)N2CCOCC2)C[C@@]2(C(=O)OCC)CCCC=C12,9.2µM*,?,-25.1,11.6µM*,?
COc1ccccc1/C=C/C(=O)OCC(=O)Nc1ccc2c(c1)OCCO2,4.1%,-2.5%,-8.9,2.1%,-0.1%
O=C(N/N=C/c1cc(Br)ccc1O)C(=O)Nc1ccccc1OC(F)(F)C(F)F,2.82µM*,0.891µM*,155.9,5.01µM*,1.41µM*
COc1ccccc1-c1cc(C(=O)N/N=C/c2ccc(C)o2)c2ccccc2n1,?,?,43.8,?,-11.3%
COc1cc(C2CC(=O)Oc3cc(C)c(Br)c(C)c32)cc(OC)c1OC (centres undefined),?,-1.6%,59.8,20.6µM*,-0.1%
